According to PubChem BioAssay AID1159580 (chemical genetic matrix, 2015):
Out of some 5,500 compounds screened, about 2,000 (36%) were called active. About 18% were inconclusive and are not listed. No stated cut-off is given here; in the data, active means normalized growth mostly below about 0.91 (no sharp cut-off); inconclusive means no clear call, values can overlap the other calls; inactive means mostly above about 0.92. Some of the results follow.

Assay: chemical genetic growth profiling, strain panel (AID 1159580);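 further: tested at 20 µM; growth read once vehicle control cultures reached saturation at 30 °C; 1 = growth at the plate median or of vehicle wells; lower values mean less growth of the strain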
Details: S. cerevisiae deletion strains, growth OD

Measured: normalized growth

CCCN(CCc1ccccc1)C1CCc2c(O)cccc2C1 (centres undefined)
inactive: locus YAL013W, strain DEP1, hits give low values 0.992 | locus YAL040C, strain CLN3, hits give low values 1.02 | locus YCL061C, strain MRC1 (second series), hits give low values 1 | locus YDR363W, strain ESC2, hits give low values 1.02 | locus YER002W, strain NOP16, hits give low values 1 | locus YGR229C, strain SMI1, hits give low values 0.988 | locus YJR075W, strain HOC1, hits give low values 1 | locus YMR263W, strain SAP30, hits give low values 1 | locus YMR307W, strain GAS1, hits give low values 0.997 | locus YNL153C, strain GIM3, hits give low values 0.957 | locus YNL175C, strain NOP13, hits give low values 1 | locus YNL224C, strain SQS1, hits give low values 1.01 | locus YOR083W, strain WHI5 (second series), hits give low values 1.02 | locus YPL055C, strain LGE1, hits give low values 0.973
